Measured values taken from PubChem BioAssay (NCI).
Compounds without any hit were thinned out: in the full panel of roughly 83,000, 20% have a hit.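 Each cell line was grown in a 96-well plate and treated with one concentration of compound for 48 hours. Values below 10 were considered active.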 Calls of active or inactive are those of the source.

The compounds below were run on SNB-75 CNS (assay: NCI-60 one-dose screen, 48 h (100 = growth as untreated, 0 = no growth, -100 = all killed)). Conditions: 10 µM unless noted.

Row | Compound | growth
1 | CN(C)CCN1C(=O)c2cccc3c(-c4ccc(-c5nc6c7ccccc7c7ccccc7c6[nH]5)cc4)ccc(c23)C1=O | 117% (inactive)
2 | O=C(Nc1ccc(N2CCCCC2)c(Cl)c1)c1ccc(Br)o1 | 60.7% (inactive)
3 | COc1ccc(OC)c(Nc2nc3nonc3nc2Nc2cccc(Br)c2)c1 | 3.07% (active)
4 | O=C(NCCN1CCC(O)CC1)c1cc2c(o1)C(=O)c1ccccc1C2=O | -98.5% (active)
5 | COc1cc(/C=C/C(=O)c2cccc(-n3cc(-c4ccccc4)[nH]c3=O)c2)cc(OC)c1OC | 34.2% (inactive)
6 | Fc1ccc(Nc2nc(Nc3ccc(-c4nc5ccccc5[nH]4)cc3)c3cn[nH]c3n2)cc1 | 83.3% (inactive)
7 | COc1ccc(-c2nc3sc4c(c3c(=O)[nH]2)CCCC4)c2ccccc12 | -25.5% (active)
8 | O=[N+]([O-])c1ccccc1C(O)Cc1ccc2ccccc2n1 (centres undefined) | 85.8% (inactive)
9 | N#Cc1c(NC(=O)c2ccccc2I)sc2c1CCCC2 | 16.7% (inactive)
10 | NC(=O)c1c(NC(=O)c2ccc(C(F)(F)F)cc2Cl)sc2c1CCC(=O)C2 | -81.9% (active)
11 | COc1cc(CNC(=O)/C=C/C=C/c2ccc3c(c2)OCO3)ccc1OCc1cn(-c2ccc(Cl)c(Cl)c2)nn1 | -36.8% (active)
12 | CSc1ccc(Cl)c(C(=O)Nc2sccc2C(N)=O)c1 | 105% (inactive)
13 | COc1cc(-c2cccc([N+](=O)[O-])c2)c(-c2nc(-c3ccccc3)c(-c3ccccc3)n2C2CC2)cc1OC | 67.7% (inactive)
14 | O=C(/C=C/C12c3ccccc3C(c3ccccc31)C1C(=O)NC(=O)C12)c1ccc(Cl)cc1 (centres undefined) | 8.43% (active)
15 | O=S(=O)(Nc1ccsc1-c1nc(-c2ccccc2)no1)c1cc(Cl)cc(Cl)c1 | 73% (inactive)
16 | C[C@H]1[C@H]2C3=CC[C@@H]4[C@@]5(C)C/C(=C/c6ccncc6)C(=O)C(C)(C)[C@@H]5CC[C@@]4(C)[C@]3(C)CC[C@@]2(C(=O)N2CCN(C)CC2)CC[C@@H]1C | 76.3% (inactive)
17 | C=C1C(=O)O[C@H]2[C@H]1CC/C(C(=O)NCCCCCCCCNC(=O)/C1=C/CC[C@@]3(C)O[C@H]3[C@H]3OC(=O)C(=C)[C@@H]3CC1)=C\CC[C@@]1(C)O[C@@H]21 | 85.9% (inactive)
18 | CC(C)OC(=O)NNC(=O)c1ccncc1 | 91% (inactive)
19 | COc1cc2c(=O)n(CCCn3ccnc3)c3c4cc5c(cc4ccc3c2cc1OC)OCO5 | 1.74% (active)
20 | COc1cc(/C=C/c2nc(Nc3ccc(S(=O)(=O)Nc4cc(C)on4)cc3)c3ccccc3n2)ccc1O | 59.7% (inactive)

Row | Compound | growth
21 | C[C@@H]1CC[C@@H]2[C@@H]1[C@H](OC(=O)/C=C/c1ccccc1)[C@]1(CCCOCCOCCOCCOC(=O)CCCC[C@@H]3SC[C@@H]4NC(=O)N[C@@H]43)C[C@@H](OC(=O)CO)[C@@]2(C)O1 | 88.8% (inactive)
22 | O=C(CCCCCCCn1cc(-c2cccnc2)nn1)Nc1ccccc1-c1ccccc1 | 92.3% (inactive)
23 | O=C(NCc1cn(Cc2cccc(Oc3ccccc3)c2)nn1)c1cccnc1NCc1ccc(Cl)cc1 | 11% (inactive)
24 | CCOC(=O)c1c(C)nc2c(c1N)/C(=C/c1ccc(OC)cc1)C(=O)N2Cc1ccc(F)cc1 | -13.7% (active)
25 | O=C(O)c1ccc(CO)o1 | 90.7% (inactive)
26 | CN(C)CN1CCN(c2ccc3nc(-c4ccc5nc(-c6ccc(C(F)(F)F)cc6)[nH]c5c4)[nH]c3c2)CC1 | 38.8% (inactive)
27 | COc1ccc(-c2nc3ccccn3c2/C=C/C(=O)c2cc(OC)c(OC)c(OC)c2)cc1 | 44.3% (inactive)
28 | Cc1nc(Nc2ccc(S(=O)(=O)Nc3cc(C)on3)cc2)c2ccccc2n1 | 83.2% (inactive)
29 | C#C[C@]1(O)CC[C@H]2[C@@H]3CC=C4c5sc(N=C(N)N)nc5CC[C@]4(C)[C@H]3CC[C@@]21C | -60.5% (active)
30 | Clc1ccc2[nH]c3c(NCCCN4CCOCC4)ncnc3c2c1 | 85% (inactive)
31 | Cc1cc(C(c2ccccc2)c2ccccc2)ccc1NS(=O)(=O)c1ccccc1 | 95.4% (inactive)
32 | COc1cc(NC(=O)c2cccc(-c3cc(=O)c4c(O)c(OC)c(OC)cc4o3)c2)cc(OC)c1OC | 32.3% (inactive)
33 | Cc1ccc(S(=O)(=O)N(CC[C@@H]2C[C@H]2c2cc3ccccc3o2)C(=O)NC2CCCCC2)cc1 | 102% (inactive)
34 | CC(C)CCC[C@@H](C)[C@H]1CCC2C3=CCC4C(=O)C=CC(=O)C4C3CC[C@@]21C (some centres undefined) | 7.34% (active)
35 | Cc1ccc(/C=C(\C#N)n2nnc3cc(Cl)c(Cl)cc32)cc1 | -24.6% (active)
36 | COc1cc(C2C=C(c3cccc(NC(C)=O)c3)Nc3ncnn32)cc(OC)c1OC (centres undefined) | 21.9% (inactive)
37 | CC(=[N-])N1CCC[C@@H](Nc2c3ccccc3nc3ccccc23)C1.[Cl][Pt].[NH-]CCC[NH-] | 3.22% (active)
38 | O=C(/C=C/C12c3ccccc3C(c3ccccc31)C1C(=O)NC(=O)C12)c1ccccc1 (centres undefined) | -2.11% (active)
39 | COc1cc2ccccc2cc1C(=O)NC(=S)Nc1ccc(-c2nc3ccccc3[nH]2)cc1 | 54.4% (inactive)
